107 molecules from PubChem BioAssay AID624351 (Southern Research Specialized Biocontainment Screening …, 2012) can be followed below.

The whole screen tested about 2,400 compounds, of which about 1,400 (58%) were called active.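 Rule for the calls: active = inhibition of 30% or more at any tested dose; inconclusive = primary hits over the limit that were never retested; inactive = the rest.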 So high a share suggests a set chosen from earlier hits. The list shows a part of the results.

The experiment is described as follows: coupled detection enzyme interference, dose response, artefact control for MgcRacGAP inhibitor project, biochemical, coupled enzyme counter-screen (AID 624351).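 For inhibition: 0% = median positive control wells and 100% = median negative control wells.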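 Note: signal is the ADP detection kit reading of free GDP without any GAP enzyme.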 The note with it: ADP Hunter coupled enzyme counter-screen, fluorescence, no MgcRacGAP; series mostly up to 80 µM.
In the case of `COc1cc(/C=N/NC(=O)c2cccc([N+](=O)[O-])c2)ccc1O`, the IC50 (in general, the point on the concentration scale where inhibition reaches its midpoint) is 35.9 µM (active).
Still for that read-out and setting: for `CCc1nnc(N/N=C/c2c(C)[nH]c3ccccc23)n1N` the value was 45.9 µM (active).
For the molecule `CN(C)c1cc(NC(=O)CN2CCCC2)c2ccccc2n1`, the IC50 entry was “inactive”.
Same read-out and setting: for `CCOC(=O)c1sc(/N=C/c2ccc(O)cc2O)cc1C` the value was 24.7 µM (active).
On the same count and under the same terms, for `CC(C(=O)Nc1ccc2c(c1)OCO2)N1CCN(C)CC1` (configuration not stated) the value was “inactive”; for `Oc1ccc(/C=N/NC(=S)NCC2CCCO2)cc1` (configuration not stated), 28.5 µM (active); for `COc1cc(OC)c(OC)cc1CN1CCN(Cc2ccc(SC)cc2)CC1`, “inactive”.
As to `Oc1ccc(/C=N/NC(=S)NCc2ccco2)cc1`, the IC50 is 44.4 µM (active).
Take `Nc1ccc2[nH]c(=S)sc2c1`: the IC50 result is “inactive”.
In the case of `Cc1cc(C(=O)NNC(=O)/C=C/c2ccco2)c(C)o1`, the IC50 entry was “inactive”.
Still for that read-out and setting: for `c1cc2c(cc1NC1CCCCCC1)OCO2` the value was 45.1 µM (active); for `O=C(CN1CCN(C/C=C/c2ccccc2)CC1)Nc1ccccc1C(=O)NC1CC1`, “inactive”.
With `Cc1cc(Cl)cc(C)c1OCCOCCNCc1ccccc1`, the IC50 result was “inactive”.
Same read-out and setting: for `Cc1ccc2nc(N(CCCN(C)C)C(=O)c3ccc4ncsc4c3)sc2c1` the value was “inactive”; for `COc1cc(/C=N/NC(=O)CNC(=O)c2ccc3c(c2)OCCO3)ccc1O`, 58.4 µM (active); for `Oc1ccc(-c2nccs2)cc1`, 31.4 µM (active).
Still for that read-out and setting: for `Cc1ccn2c(=S)[nH]nc2c1` the value was 46.7 µM (active); for `CN1/C(=N\O)c2cccc3cccc1c23`, 54 µM (active).
The same measure, in the same setting: for `C=CCc1cc(OC)ccc1OCCN1CC(C)OC(C)C1` (configuration not stated) the value was “inactive”; for `CC1=CC(C)(C)N(C(=O)CNC2CCCC2)c2cc(C)ccc21`, “inactive”.
In the case of `COc1ccc(OC)c(CN2CCSCC2)c1`, the IC50 result is “inactive”.
The same measure, in the same setting: for `CN(C)c1ccc(/C=N/N2CCN(Cc3ccccc3Cl)CC2)cc1` the value was 71 µM (active).
Same read-out and setting: for `CCc1nnc(NC(=O)CSCc2cc(=O)n3ccsc3n2)s1` the value was “inactive”.
On to `C/C=C(\C)CN1CCN(c2ccc(C)cc2)CC1`, for which the IC50 result was “inactive”.
Turning to `O=C(Nc1ccc(O)cc1)c1cccc(Oc2ccc([N+](=O)[O-])cc2)c1`, the IC50 is 48.2 µM (active).
In the case of `CC(=O)NN1C(=O)/C(=C\c2ccc(Br)o2)SC1=S`, the IC50 result was “inactive”.
Same read-out and setting: for `Cc1ccc(C(C2=C(O)CC(C)(C)CC2=O)C2C(=O)CC(C)(C)CC2=O)s1` (configuration not stated) the value was “inactive”.
Same read-out and setting: for `O=C(c1cccc(F)c1)N1CCN(C2CCCCC2)CC1` the value was “inactive”.
Still for that read-out and setting: for `C/C(=N\Nc1ccc(S(=O)(=O)N2CCCCC2)cn1)c1ccc(O)cc1` the value was 20 µM (active).
As to `Oc1ccc(-c2csc(Nc3ncccn3)n2)cc1`, the IC50 was 21.3 µM (active).
On the same count and under the same terms, for `COc1ccc(CN2CCC(N(CCc3ccccc3)Cc3ccccc3)CC2)c(OC)c1` the value was “inactive”.
As for `CN(C)CCNc1ccc2nnn3c4ccc(O)cc4c(=O)c1c23`, the IC50 result was “inactive”.
Take `CCOc1cc(/C=C2\SC(N)=NC2=O)ccc1O`: the IC50 was 55.5 µM (active).
`CC(=O)c1c(C)c(C)c2n1CCn1c(C)ccc1-2`: the IC50 was 44.7 µM (active).
On the same count and under the same terms, for `CN1/C(=C\C=N\NC(=O)c2ccc(O)cc2)C(C)(C)c2ccccc21` the value was 74.4 µM (active); for `CCN(CC)c1ccc(N=Cc2c(C)[nH]c3ccccc23)cc1`, 41.6 µM (active); for `Cc1sc2ccc3sccc3c2[n+]1C`, “inactive”.
For `Cc1c(Cl)cccc1NC(=S)Nc1ccc2[nH]c(=O)[nH]c2c1`, the IC50 entry is “inactive”.
The same measure, in the same setting: for `COc1cc(/C=N/N=C2/NC(=O)C(c3ccccc3)S2)ccc1O` (configuration not stated) the value was 41.6 µM (active); for `c1ccc(CC2CCN(Cc3ccccn3)CC2)cc1`, “inactive”; for `S=c1[nH]nc(-c2ccco2)n1/N=C/c1ccc(Cl)cc1`, 51.2 µM (active).
For the molecule `COc1cc(/C=C2\SC(=S)N(NC(=O)c3ccncc3)C2=O)ccc1O`, the 50% inhibitory concentration (IC50) was 44.1 µM (active).
The same measure, in the same setting: for `COc1cc(/C=N/n2c(-c3cc(C)[nH]n3)n[nH]c2=S)cc(OC)c1O` the value was 55.6 µM (active); for `Cc1ccc(C(C)C)c(OCCCCN2CCNCC2)c1`, “inactive”.
On to `CN1CCC(N(C)CC(=O)Nc2ccc3c(c2)OC(F)(F)O3)CC1`, for which the IC50 result is “inactive”.
On to `CCOC(=O)CCNC(C)C1COc2ccccc2O1` (configuration not stated), for which the IC50 entry is “inactive”.
Regarding `Cc1cccc(-c2n[nH]c(=S)n2/N=C/c2ccco2)c1`, the IC50 was 78.9 µM (active).
Consider `Nc1n[nH]c(N)c1N=Nc1ccc2c(c1)OCO2`, for which the IC50 was 38 µM (active).
Still for that read-out and setting: for `C=C1c2cccc(O)c2C(O)=C2C(=O)[C@]3(O)C(O)=C(C(N)=O)C(=O)[C@@H](N(C)C)[C@@H]3[C@@H](O)[C@H]12` the value was “inactive”; for `COc1cc(-c2nc3cnccn3c2Nc2ccc(C)cc2)ccc1O`, 45.3 µM (active).
Same read-out and setting: for `CC1Cc2ccccc2N1C(=O)CNCCCN(C)C` (configuration not stated) the value was “inactive”.
Take `O=C(O)c1cccc2cccc(-c3c4ccc(=O)c(O)c-4oc4c(O)c(O)ccc34)c12`: the IC50 entry is “inactive”.
Still for that read-out and setting: for `CCN(CC)c1ccc(NC(=O)COC(=O)Cc2ccsc2)cc1` the value was 42.9 µM (active).
As to `CC1CCCCN1CC(=O)Nc1ccc(N2CCCCCC2)cc1` (configuration not stated), the IC50 result was “inactive”.
The same measure, in the same setting: for `COc1cc(/C=N\NC(=O)CC(=O)NCCc2ccccc2)ccc1O` the value was 29.2 µM (active).
Still for that read-out and setting: for `O=C(/C(=C/c1ccccc1)n1cncn1)c1ccc(Cl)cc1Cl` the value was “inactive”; for `O=c1c2c(nc3cc(-c4ccccc4)[nH]n13)CCS2`, “inactive”; for `O=C(/C=C/c1ccc(O)c(O)c1)NC(=O)c1ccccc1O`, 21.9 µM (active).
On the same count and under the same terms, for `Oc1ccccc1/C=N/n1c(-c2ccccc2)n[nH]c1=S` the value was 71.4 µM (active).
Turning to `CCCCCC(=O)Nc1cc(S(=O)(=O)O)cc2cc(S(=O)(=O)O)cc(O)c12`, the IC50 result is “inactive”.
The same measure, in the same setting: for `COc1ccc(NC2CCCN(C(=O)c3ccc(C)c(N4CCNC4=O)c3)C2)cc1` (configuration not stated) the value was “inactive”.
In the case of `O=C1NC(=S)S/C1=C1\Sc2ccccc2N1CCCS(=O)(=O)O`, the IC50 result is “inactive”.
Same read-out and setting: for `CCN1CCN(CC(O)COC(c2ccccc2)c2ccccc2C)CC1` (configuration not stated) the value was “inactive”; for `CC(=O)Oc1ccc2c(=O)c(Oc3ccccc3)coc2c1OC(C)=O`, “inactive”.
As to `CCOc1cc(/C=N/NC(=O)CN2CCCCC2)ccc1O`, the IC50 was 55.5 µM (active).
On the same count and under the same terms, for `C=CCSC1=NC(=O)/C(=C/c2cccs2)S1` the value was “inactive”.
On to `Cn1c(-c2cccc([N+](=O)[O-])c2)cnc1NCc1cccc([N+](=O)[O-])c1`, for which the IC50 entry is “inactive”.
Consider `CN(C)c1ncc(C2=C(Cl)C(=O)C(N3CCCC3)=C(Cl)C2=O)s1`, for which the inhibition – broadly, the drop in the measured response relative to a control, in per cent – is -12.5% [at 10 µM] (inactive).
For the molecule `CN(C)c1ccc(N=Cc2nc(-c3ccccc3)oc2OC(=O)c2cccc(Br)c2)cc1`, the IC50 result was “inactive”.
Still for that read-out and setting: for `COc1cc(/C=C2/SC(=Nc3ccc(O)cc3)NC2=O)ccc1O` the value was 27.2 µM (active); for `COc1cc(/C=C(\C#N)C(=O)Nc2ccc3c(c2)OCCO3)ccc1O`, 32.5 µM (active); for `O=C1CC(SC(=S)C2CCCC2=O)C(=O)N1` (configuration not stated), “inactive”.
Still for that read-out and setting: for `COc1ccccc1NS(=O)(=O)c1cc(N)ccc1N1CCCC1` the value was 75.2 µM (active); for `COc1cc(CNC2CCCCC2OC)cc(OC)c1` (configuration not stated), “inactive”; for `C/C(CC(=O)Nc1ccc(N(C)C)cc1)=N\NC(=O)c1ccc([N+](=O)[O-])cc1Cl`, 61.6 µM (active).
With `Cc1ccc(NCCCCO)cc1C`, the concentration for half-maximal inhibition (IC50) was 43.3 µM (active).
Still for that read-out and setting: for `OCCCCNc1cccc2ccccc12` the value was 34.5 µM (active); for `Oc1ccc(/C=N/Nc2cc(N3CCOCC3)nc(N3CCOCC3)n2)cc1`, 49.2 µM (active).
Same read-out and setting: for `COc1cc(CNCCNC(=O)c2nonc2N)ccc1OCc1ccc(Cl)cc1` the value was “inactive”; for `C/C(=N\NC(=O)CSc1nc2ccccc2o1)c1ccc(O)cc1`, 68.9 µM (active); for `O=C1c2c([N+](=O)[O-])cc([N+](=O)[O-])cc2S(=O)N1Cc1ccccc1` (configuration not stated), “inactive”.
On the same count and under the same terms, for `C#CCOCCOCCOCCNc1nc(N2CCN(C(=O)C([C@@H](C)O)n3cc([C@@H](N)CCCCN)nn3)CC2)nc(N2CCN(C(=O)[C@H](CCCCN)n3cc(CN)nn3)CC2)n1` (some centres not stated) the value was “inactive”.
As to `CCOc1cc(/C=N/NC(=O)CCCC(=O)NC2CCCCC2)ccc1O`, the IC50 was 62.2 µM (active).
Take `CCN1/C(=C\c2ccc3ccccc3[n+]2CC)Sc2cc(C)ccc21`: the IC50 entry is “inactive”.
For `CCOC(=O)C1CCN(C2=NC(=O)/C(=C/c3ccc(O)cc3)S2)CC1`, the IC50 is 22.2 µM (active).
For the molecule `O=C1/C(=C/c2ccc(O)c(O)c2)Oc2cc(O)ccc21`, the IC50 was 28.2 µM (active).
Still for that read-out and setting: for `CC(=O)NC(Nc1c(C)n(C)n(-c2ccccc2)c1=O)C(Cl)(Cl)Cl` (configuration not stated) the value was “inactive”; for `COc1ccc(N2CCCC2)c(NC(=O)c2ccc([N+](=O)[O-])o2)c1`, “inactive”; for `O=C(CN1CCCCC1)Nc1ccc(N2CCCCCC2)cc1`, “inactive”.
Same read-out and setting: for `O=C(Sc1n[nH]c(=O)[nH]c1=O)c1ccccc1` the value was “inactive”; for `CCn1c2ccccc2c2cc(N)ccc21`, “inactive”; for `N/N=C(\Cc1cscn1)c1ccc(O)cc1O`, 67.8 µM (active).
Same read-out and setting: for `Cc1nc2ccccc2n2c(O)c(CC(=O)O)cc12` the value was 33 µM (active); for `Clc1ccc(CNc2ccc(N3CCN(Cc4ccccc4)CC3)cc2)cc1`, 30.3 µM (active); for `COc1cc(/C=C2\SC(c3ccc(C)cc3)=NC2=O)cc(OC)c1O`, “inactive”.
As for `COc1cc(/C=N/NC(=O)c2nc(C)cc(C)n2)ccc1O`, the concentration for half-maximal inhibition (IC50) was 37.3 µM (active).
Take `COc1cc(OC)c(C(=O)Nc2ccc(N(C)C)cc2)cc1OC`: the IC50 is 27.2 µM (active).
Regarding `CC1(C)CC(=O)C2=C(C1)Nc1ccccc1S2`, the IC50 is 23.1 µM (active).
For the molecule `OC1CCN(C(=S)Nc2ccc(Nc3ccccc3)cc2)CC1`, the IC50 was 36.5 µM (active).
On the same count and under the same terms, for `CCCS(=O)(=O)N1CCN(CC2CC3C=CC2C3)CC1` (configuration not stated) the value was “inactive”.
In the case of `Oc1ccc(-c2csc(-c3cccnc3)n2)cc1O`, the half-maximal inhibitory concentration (IC50) was 11 µM (active).
In the case of `COC(=O)CCNCCSc1nnc(-c2ccco2)n1Cc1ccccc1`, the IC50 result is “inactive”.
Regarding `Cc1cccc(/C(N)=N/OC(=O)N2c3ccccc3Sc3ccccc32)c1`, the IC50 entry was “inactive”.
Consider `Cc1[nH]c2ccccc2c1-c1csc(NC(=O)CSCCO)n1`, for which the IC50 entry was “inactive”.
`COc1cc(NCCC(=O)c2cccs2)c(OC)cc1Cl`: the IC50 was 58.1 µM (active).
On the same count and under the same terms, for `Cc1cccn2c(=S)[nH]nc12` the value was 13.4 µM (active); for `CC(NCc1ccc(S(N)(=O)=O)cc1)C(=O)N1c2ccccc2CC1C` (configuration not stated), “inactive”.
